Experimental findings from the supplement of paper PMC10849652 are described below.

About 7,900 targets were measured; listed, in parts, are those with a hit and a random draw of the rest. About 0.6% of all pairs of compound and target were hits. Values without a mark were called inactive.

UniProt Q86WA6, sequence (Q86WA6 whole entry, looked up): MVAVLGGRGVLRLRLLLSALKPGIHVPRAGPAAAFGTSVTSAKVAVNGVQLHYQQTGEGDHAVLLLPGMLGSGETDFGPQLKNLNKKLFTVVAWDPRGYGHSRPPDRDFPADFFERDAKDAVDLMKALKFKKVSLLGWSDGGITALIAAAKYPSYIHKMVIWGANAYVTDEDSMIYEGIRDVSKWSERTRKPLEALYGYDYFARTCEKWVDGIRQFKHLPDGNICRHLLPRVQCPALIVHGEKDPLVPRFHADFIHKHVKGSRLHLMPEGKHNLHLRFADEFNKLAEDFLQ
UniProt P11310, sequence (P11310 whole entry, looked up): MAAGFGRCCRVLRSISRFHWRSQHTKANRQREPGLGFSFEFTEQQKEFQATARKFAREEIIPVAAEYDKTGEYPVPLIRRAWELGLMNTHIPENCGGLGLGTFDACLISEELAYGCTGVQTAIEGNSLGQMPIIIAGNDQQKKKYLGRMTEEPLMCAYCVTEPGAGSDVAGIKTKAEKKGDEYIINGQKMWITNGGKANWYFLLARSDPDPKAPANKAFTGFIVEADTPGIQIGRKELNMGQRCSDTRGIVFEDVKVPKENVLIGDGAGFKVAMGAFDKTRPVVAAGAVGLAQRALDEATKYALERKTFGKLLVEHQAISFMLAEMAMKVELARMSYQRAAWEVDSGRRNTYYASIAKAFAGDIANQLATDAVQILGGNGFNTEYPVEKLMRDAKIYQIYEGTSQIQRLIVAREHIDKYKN
UniProt Q96BI3, sequence (Q96BI3 whole entry, looked up): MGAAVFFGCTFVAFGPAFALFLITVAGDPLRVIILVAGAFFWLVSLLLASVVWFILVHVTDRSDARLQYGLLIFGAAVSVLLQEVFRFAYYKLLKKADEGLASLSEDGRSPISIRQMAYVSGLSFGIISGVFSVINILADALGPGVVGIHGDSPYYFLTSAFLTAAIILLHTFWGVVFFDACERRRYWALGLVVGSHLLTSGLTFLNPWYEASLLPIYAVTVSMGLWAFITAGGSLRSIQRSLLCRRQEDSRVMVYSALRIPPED
UniProt Q9Y6E2, sequence (Q9Y6E2 whole entry, looked up): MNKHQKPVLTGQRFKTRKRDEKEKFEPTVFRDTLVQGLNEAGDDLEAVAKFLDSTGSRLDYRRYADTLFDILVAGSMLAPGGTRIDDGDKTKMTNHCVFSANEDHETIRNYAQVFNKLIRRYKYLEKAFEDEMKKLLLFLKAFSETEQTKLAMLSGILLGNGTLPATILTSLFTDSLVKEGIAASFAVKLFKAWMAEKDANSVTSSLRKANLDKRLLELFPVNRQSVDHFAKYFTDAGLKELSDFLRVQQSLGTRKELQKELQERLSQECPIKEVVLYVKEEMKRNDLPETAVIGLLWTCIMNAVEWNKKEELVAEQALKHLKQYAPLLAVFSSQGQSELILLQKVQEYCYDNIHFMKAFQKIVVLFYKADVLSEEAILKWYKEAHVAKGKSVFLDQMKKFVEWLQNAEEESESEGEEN
UniProt O00468, sequence (O00468 whole entry, looked up): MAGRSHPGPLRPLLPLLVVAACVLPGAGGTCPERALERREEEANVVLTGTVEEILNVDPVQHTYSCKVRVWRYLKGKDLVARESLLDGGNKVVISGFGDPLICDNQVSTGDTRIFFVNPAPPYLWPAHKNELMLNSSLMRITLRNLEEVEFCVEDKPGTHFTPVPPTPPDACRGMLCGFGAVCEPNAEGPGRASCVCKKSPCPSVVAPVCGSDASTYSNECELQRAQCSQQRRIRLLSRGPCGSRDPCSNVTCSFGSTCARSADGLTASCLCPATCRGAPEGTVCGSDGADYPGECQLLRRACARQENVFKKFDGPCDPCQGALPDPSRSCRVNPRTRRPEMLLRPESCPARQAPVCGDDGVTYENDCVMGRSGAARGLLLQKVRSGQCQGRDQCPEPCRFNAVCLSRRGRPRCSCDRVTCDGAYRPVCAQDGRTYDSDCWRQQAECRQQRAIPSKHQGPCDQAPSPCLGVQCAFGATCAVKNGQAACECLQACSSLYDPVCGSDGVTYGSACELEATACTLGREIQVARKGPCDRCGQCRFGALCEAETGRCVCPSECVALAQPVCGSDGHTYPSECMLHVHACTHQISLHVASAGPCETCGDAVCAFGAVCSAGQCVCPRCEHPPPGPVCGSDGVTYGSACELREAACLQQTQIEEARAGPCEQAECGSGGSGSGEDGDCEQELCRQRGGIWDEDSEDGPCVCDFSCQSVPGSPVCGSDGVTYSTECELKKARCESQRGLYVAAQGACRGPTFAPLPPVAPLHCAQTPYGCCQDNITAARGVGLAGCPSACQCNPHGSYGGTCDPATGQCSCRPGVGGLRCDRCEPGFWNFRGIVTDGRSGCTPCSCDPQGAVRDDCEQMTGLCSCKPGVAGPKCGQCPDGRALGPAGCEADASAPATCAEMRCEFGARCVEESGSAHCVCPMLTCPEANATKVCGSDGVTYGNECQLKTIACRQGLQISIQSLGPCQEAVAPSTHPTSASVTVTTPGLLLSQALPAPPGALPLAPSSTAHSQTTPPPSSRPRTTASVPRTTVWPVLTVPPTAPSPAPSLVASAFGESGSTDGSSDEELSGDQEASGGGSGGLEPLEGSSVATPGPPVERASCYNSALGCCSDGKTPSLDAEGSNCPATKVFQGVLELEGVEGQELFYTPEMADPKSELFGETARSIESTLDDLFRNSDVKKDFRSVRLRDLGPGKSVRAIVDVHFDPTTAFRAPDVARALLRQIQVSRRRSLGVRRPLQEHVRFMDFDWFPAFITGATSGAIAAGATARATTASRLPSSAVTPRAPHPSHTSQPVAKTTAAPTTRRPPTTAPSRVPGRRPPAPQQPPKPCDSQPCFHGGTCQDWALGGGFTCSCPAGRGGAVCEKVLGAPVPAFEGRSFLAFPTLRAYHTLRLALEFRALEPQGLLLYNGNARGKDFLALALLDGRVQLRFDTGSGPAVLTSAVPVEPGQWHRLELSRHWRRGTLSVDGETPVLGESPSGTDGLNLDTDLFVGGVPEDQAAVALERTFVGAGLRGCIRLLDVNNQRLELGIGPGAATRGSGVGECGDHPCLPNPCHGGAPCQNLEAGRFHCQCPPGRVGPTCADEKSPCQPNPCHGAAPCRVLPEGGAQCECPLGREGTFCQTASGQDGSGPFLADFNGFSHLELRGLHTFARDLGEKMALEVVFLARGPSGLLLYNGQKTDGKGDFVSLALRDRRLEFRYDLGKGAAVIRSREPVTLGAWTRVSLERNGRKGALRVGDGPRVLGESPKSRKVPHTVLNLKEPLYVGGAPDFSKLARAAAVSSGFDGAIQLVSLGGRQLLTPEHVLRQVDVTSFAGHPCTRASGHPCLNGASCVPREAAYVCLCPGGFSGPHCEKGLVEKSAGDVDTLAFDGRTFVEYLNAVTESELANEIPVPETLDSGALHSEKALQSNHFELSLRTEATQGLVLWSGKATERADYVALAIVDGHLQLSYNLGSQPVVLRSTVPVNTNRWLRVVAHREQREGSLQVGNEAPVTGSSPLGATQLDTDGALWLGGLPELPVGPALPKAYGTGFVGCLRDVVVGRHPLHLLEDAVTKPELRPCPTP
UniProt P42331, sequence (P42331 whole entry, looked up): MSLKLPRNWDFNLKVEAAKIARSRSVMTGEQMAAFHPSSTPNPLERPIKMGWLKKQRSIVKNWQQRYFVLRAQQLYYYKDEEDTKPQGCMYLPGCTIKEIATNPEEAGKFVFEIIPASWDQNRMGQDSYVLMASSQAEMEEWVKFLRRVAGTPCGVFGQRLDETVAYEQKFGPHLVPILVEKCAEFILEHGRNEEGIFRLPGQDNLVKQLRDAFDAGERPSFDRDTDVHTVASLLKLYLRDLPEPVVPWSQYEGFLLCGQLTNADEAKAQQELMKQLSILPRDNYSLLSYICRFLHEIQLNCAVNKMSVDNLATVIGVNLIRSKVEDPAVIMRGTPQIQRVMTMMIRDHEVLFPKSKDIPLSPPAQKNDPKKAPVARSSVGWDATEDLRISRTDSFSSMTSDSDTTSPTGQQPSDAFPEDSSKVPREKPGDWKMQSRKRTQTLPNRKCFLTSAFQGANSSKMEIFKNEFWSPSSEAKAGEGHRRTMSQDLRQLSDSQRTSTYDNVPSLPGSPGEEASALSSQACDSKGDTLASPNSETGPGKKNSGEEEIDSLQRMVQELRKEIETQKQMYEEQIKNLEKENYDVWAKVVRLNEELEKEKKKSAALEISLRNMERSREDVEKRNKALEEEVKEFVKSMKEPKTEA
UniProt P54886, sequence (P54886 whole entry, looked up): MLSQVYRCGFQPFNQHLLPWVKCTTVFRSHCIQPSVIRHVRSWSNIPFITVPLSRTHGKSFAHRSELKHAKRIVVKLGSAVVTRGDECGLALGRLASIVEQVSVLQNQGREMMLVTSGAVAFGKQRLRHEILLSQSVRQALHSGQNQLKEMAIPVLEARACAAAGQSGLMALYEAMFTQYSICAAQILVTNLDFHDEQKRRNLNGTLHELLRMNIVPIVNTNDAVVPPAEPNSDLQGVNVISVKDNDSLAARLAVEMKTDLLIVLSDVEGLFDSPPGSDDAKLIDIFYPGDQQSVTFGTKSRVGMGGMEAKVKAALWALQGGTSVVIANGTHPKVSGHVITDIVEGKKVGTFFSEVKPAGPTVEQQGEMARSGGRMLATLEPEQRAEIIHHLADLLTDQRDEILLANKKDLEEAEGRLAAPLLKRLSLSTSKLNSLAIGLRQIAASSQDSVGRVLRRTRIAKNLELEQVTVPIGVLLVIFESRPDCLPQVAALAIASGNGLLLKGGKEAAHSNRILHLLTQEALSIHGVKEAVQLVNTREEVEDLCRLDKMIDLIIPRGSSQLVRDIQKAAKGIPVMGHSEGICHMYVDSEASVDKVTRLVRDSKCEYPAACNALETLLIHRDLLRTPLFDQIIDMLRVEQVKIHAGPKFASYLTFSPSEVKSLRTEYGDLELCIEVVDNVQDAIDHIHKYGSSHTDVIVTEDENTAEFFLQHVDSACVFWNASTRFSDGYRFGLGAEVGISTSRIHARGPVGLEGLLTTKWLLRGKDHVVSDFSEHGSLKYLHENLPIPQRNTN
UniProt Q16864, sequence (Q16864 whole entry, looked up): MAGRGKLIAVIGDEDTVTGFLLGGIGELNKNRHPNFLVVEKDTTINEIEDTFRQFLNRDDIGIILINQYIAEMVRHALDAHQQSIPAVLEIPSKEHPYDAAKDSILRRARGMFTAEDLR

Compound in one test: C1=CC=C(C=C1)[C@H](COC2=CC3=C(C=C2)NC(=O)N3)NC(=O)C4=CC=CN(C4=O)CC5=CC(=C(C=C5)F)F
The test can be described thus: log2 fold change, soluble protein after heating vs DMSO (PISA); higher = thermal stabilisation; K562 cells, 10 uM, 30 min; active = over 0.2 and 3.5 SD of the protein, either way, in both replicates (recomputed). An outline of the steps:
(§1)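 K562 cells (2×10^6 cells/mL) were treated with 10 μM compound for 30 min, and aliquots were heated for 3 min over 48°C-58°C. Pooled aliquots were extracted in PBS with 0.5% NP-40 at 4°C, and the supernatant after 21,000xg for 90 min was measured by TMTpro 16plex LC-MS/MS with channel sums equalised. Reported thermal stability, relative to control samples and from duplicates, is a log2 fold change.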
For the target AUP1 (UniProt Q9Y679), the log2 fold change is -0.044.

With ACSM3 (UniProt Q53FZ2), the log2 fold change is -0.046.

ADD2 isoform 9 (UniProt P35612): the log2 fold change is 0.02.

Take AHCYL1 (UniProt O43865): the log2 fold change was 0.057.

In the case of ATXN7L3 isoform 2 (UniProt Q14CW9), the log2 fold change was -0.156.

As to AP2B1 isoform 2 (UniProt P63010), the log2 fold change is 0.023.

With ACP1 isoform 2 (UniProt P24666), the log2 fold change was -0.107.

Regarding BZW2 (UniProt Q9Y6E2), the log2 fold change was -0.069.

ATP9B (UniProt O43861): the log2 fold change is -0.092.

AGRN (UniProt O00468): the log2 fold change is 0.06.

Take ALDH1B1 (UniProt P30837): the log2 fold change was 0.037.

Take ACSL4 (UniProt O60488): the log2 fold change was -0.08.

Turning to ATP6V0A1 (UniProt Q93050), the log2 fold change was 0.281.

With ATP6V1F isoform 2 (UniProt Q16864), the log2 fold change was 0.015.

Turning to ALDH18A1 (UniProt P54886), the log2 fold change was -0.107.

With ARFGAP2 (UniProt Q8N6H7), the log2 fold change is -0.006.

Regarding BAP1 (UniProt Q92560), the log2 fold change was -0.226.

Consider APH1A (UniProt Q96BI3), for which the log2 fold change is -0.015.

Turning to ACADM isoform 2 (UniProt P11310), the log2 fold change was 0.007.

In the case of ARHGAP25 isoform 4 (UniProt P42331), the log2 fold change was -0.181.

Regarding BPHL (UniProt Q86WA6), the log2 fold change was -0.015.

Turning to ARL4A (UniProt P40617), the log2 fold change is -0.027.

With ACSL3 (UniProt O95573), the log2 fold change was -0.05.

As to ARL6IP6 (UniProt Q8N6S5), the log2 fold change was -0.003.

For the target ATG9A (UniProt Q7Z3C6), the log2 fold change is 0.018.

For ABCC5 (UniProt O15440), the log2 fold change is -0.034.

In the case of ATAD3A isoform 2 (UniProt Q9NVI7), the log2 fold change was -0.019.

Take BRD4 (UniProt O60885): the log2 fold change was -0.116.

Turning to AIP (UniProt O00170), the log2 fold change is -0.031.

For the target AGPAT1 (UniProt Q99943), the log2 fold change is -0.006.

In the case of ARFIP1 isoform 2 (UniProt P53367), the log2 fold change was 0.009.

With ANAPC2 (UniProt Q9UJX6), the log2 fold change was -0.017.

As for AHSA1 (UniProt O95433), the log2 fold change is -0.035.

Consider ADD1 isoform 3 (UniProt P35611), for which the log2 fold change is 0.01.

For BCCIP isoform 2 (UniProt Q9P287), the log2 fold change was -0.031.

With AASDH (UniProt Q4L235), the log2 fold change was 0.047.

Compound in the next test: CC1=C(SC2=C1C(=N[C@H](C3=NN=C(N32)C)CC(=O)N)C4=CC=C(C=C4)Cl)C
The description is as above. An outline of the steps:
as §1
For the target AUP1 (UniProt Q9Y679), the log2 fold change was 0.053.

For ACSM3 (UniProt Q53FZ2), the log2 fold change is -0.051.

On to AHCYL1 (UniProt O43865), for which the log2 fold change is -0.004.

Consider AP2B1 isoform 2 (UniProt P63010), for which the log2 fold change was -0.017.

Consider ACP1 isoform 2 (UniProt P24666), for which the log2 fold change was -0.028.

As for BZW2 (UniProt Q9Y6E2), the log2 fold change was 0.042.

For ATP9B (UniProt O43861), the log2 fold change was -0.001.

As to AGRN (UniProt O00468), the log2 fold change was 0.154.

As to ALDH1B1 (UniProt P30837), the log2 fold change was 0.064.

As for ACSL4 (UniProt O60488), the log2 fold change is 0.1.

For the target ATP6V1F isoform 2 (UniProt Q16864), the log2 fold change is -0.144.

With ALDH18A1 (UniProt P54886), the log2 fold change is -0.038.

With ARFGAP2 (UniProt Q8N6H7), the log2 fold change was 0.039.

Regarding BAP1 (UniProt Q92560), the log2 fold change was -0.123.

In the case of APH1A (UniProt Q96BI3), the log2 fold change was 0.009.

As for ACADM isoform 2 (UniProt P11310), the log2 fold change is 0.024.

In the case of ARHGAP25 isoform 4 (UniProt P42331), the log2 fold change was -0.171.

Consider BPHL (UniProt Q86WA6), for which the log2 fold change was 0.052.

As for ACSL3 (UniProt O95573), the log2 fold change was 0.068.

On to ARL6IP6 (UniProt Q8N6S5), for which the log2 fold change was 0.113.

In the case of ATG9A (UniProt Q7Z3C6), the log2 fold change is 0.014.

As to ABCC5 (UniProt O15440), the log2 fold change is 0.082.

On to ATAD3A isoform 2 (UniProt Q9NVI7), for which the log2 fold change was -0.037.

For the target BRD4 (UniProt O60885), the log2 fold change is 2.22 (active).

Take AIP (UniProt O00170): the log2 fold change is 0.078.

For AGPAT1 (UniProt Q99943), the log2 fold change is 0.075.

As to ANAPC2 (UniProt Q9UJX6), the log2 fold change was 0.016.

Turning to AHSA1 (UniProt O95433), the log2 fold change is 0.063.

With ADD1 isoform 3 (UniProt P35611), the log2 fold change was -0.003.

As for BCCIP isoform 2 (UniProt Q9P287), the log2 fold change was 0.002.

On to AASDH (UniProt Q4L235), for which the log2 fold change was 0.054.
